In PubChem BioAssay:
Several values for one entry are separate records, joined by “and”; a condition that tells them apart may be missing. Equal values may be shown once. Activity calls are given as the source filed them.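 How the source made its calls, unless noted: active means compounds whose cell count with miR-34 switched on is under 0.7 times the count with it off; inactive means the rest.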

What was measured:
[1] = test system: Aerobactin synthetase IucA (Klebsiella pneumoniae); assay: inhibition of K. pneumoniae IucA enzyme – biochemical, Tocris library, absorbance (AID 1345561; call rule not given here;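 further: 100% = enzyme without compound and 0% = no enzyme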); conditions: purified IucA enzyme assay, absorbance (OD) read-out; stronger effect = lower value;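 tested at 8 µM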
[2] = viability loss with induced miR-34 in A549 – imaging, A549 dox-inducible miR-34, nuclei and caspase counts, primary screen (AID 1347080); conditions: A549 miR-34 inducible, Hoechst nuclei count, 48 h
[3] = galactose survival enhancers in mitochondrial complex I cybrids – cell-based, galactose medium, ATP luminescence, primary screen (AID 1645843;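 active means z-score of at least 1.8 in each of two replicates, scored against plate mean and spread of sample wells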;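 further: positive z means more ATP and so rescue of galactose-driven cybrid death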); conditions: complex I mutant cybrid cells, 72 h, stronger effect = higher value
[4] = stronger effect = lower value, cell number ratio, induced over uninduced
[5] = measured here: relative caspase fold change +Dox/-Dox
[6] = measured here: total cells with miR-34 induction, stronger effect = lower value
[7] = measured here: total cells without miR-34 induction

| Compound | remaining activity [1] | fold change [2, 4] | fold change [2, 5] | cell count [2, 6] | cell count [2, 7] | z-score [3] | fold change ([2]; stronger effect = lower value) |
| --- | --- | --- | --- | --- | --- | --- | --- |
| Cc1ncc(CN2CC=C(c3ccccc3)CC2)c(N)n1 | 92.9% (inactive) | 0.973 (inactive) | 1.21 | 8940 | 9190 | -0.505 (inactive) | – |
| CC[N+](CC)(CCCNC1=CC(=O)C(NCCC[N+](CC)(CC)Cc2ccccc2)=CC1=O)Cc1ccccc1 | 81.3% (inactive) | 0.951 (inactive) | 0.768 | 8950 | 9410 | -0.46 (inactive) | – |
| CCCCC1(C2CCCC2)Cc2cc(OCCCC(=O)O)c(Cl)c(Cl)c2C1=O (stereo not drawn) | 98.2% (inactive) | 0.969 (inactive) | 0.91 | 7490 | 7730 | 3.13 (active) | – |
| NC=Nc1ccc2[nH]c3c(c2c1)C[C@@]1(O)C2Cc4ccc(O)c5c4[C@@]1(CCN2CC1CC1)[C@H]3O5 | 121% (inactive) | – | 1.22 | 9860 | 10100 | -0.38 (inactive) | 0.975 (inactive) |
| CN(C(=O)Cc1ccc(Cl)c(Cl)c1)[C@H](CN1CCCC1)c1ccccc1 | 98.2% (inactive) | 0.987 (inactive) | 0.762 | 7540 | 7640 | -0.625 (inactive) | – |
| Oc1ccc2c3c1O[C@H]1c4c(c5ccccc5n4Cc4ccccc4)C[C@@]4(O)C(C2)N(CC2CC2)CC[C@]314 | 94.5% (inactive) | – | 1.27 | 2600 | 2780 | -1.2 (inactive) | 0.935 (inactive) |
| CCCOc1ccc2[nH]cc(C3=CCNCC3)c2n1 | 119% (inactive) | 0.982 (inactive) | 0.876 | 9040 | 9210 | -0.37 (inactive) | – |
| CN1[C@@H]2CC[C@H]1CC(OC(=O)N1Cc3ccccc3NC1=O)C2 (stereo partly drawn) | 119% (inactive) | 0.979 (inactive) | 1.11 | 8310 | 8490 | 0.365 (inactive) | – |
| OC(Cc1ccncc1)C(Cl)(Cl)Cl (stereo not drawn) | 118% (inactive) | 0.921 (inactive) | 0.736 | 9270 | 10100 | -0.53 (inactive) | – |
| O=C1CN=C(c2cccc(Br)c2)c2oc3ccccc3c2N1 | 121% (inactive) | 1.01 (inactive) | 1.75 | 2110 | 2080 | -0.285 (inactive) | – |
| CCOC(=O)c1ncc2[nH]c3ccc(OCc4ccccc4)cc3c2c1COC | 105% (inactive) | 0.974 (inactive) | 1.71 | 2080 | 2130 | -0.79 (inactive) | – |
| c1ccc(CC(c2ccccc2)N2CCCCC2)cc1 (stereo not drawn) | 103% (inactive) | – | 0.814 | 9440 | 9860 | -0.99 (inactive) | 0.958 (inactive) |
| Cc1ccc2c(c1)Cc1c(C(=O)NC3CCCCC3)nn(-c3ccc(Cl)cc3Cl)c1-2 | 103% (inactive) | 0.986 (inactive) | 1.35 | 8570 | 8690 | -0.01 (inactive) | – |
| CCN1C[C@]2(COC(=O)c3ccccc3N3C(=O)C[C@H](C)C3=O)CC[C@H](OC)[C@]34C2[C@H](OC)[C@](O)([C@H]13)[C@@]1(O)C[C@H](OC)[C@H]2C[C@@H]4[C@@H]1[C@H]2OC | 128% (inactive) | 0.94 (inactive) | 0.834 | 8220 | 8740 | -0.21 (inactive) | – |
| CNCCc1cnc[nH]1 | 101% (inactive) | 0.965 (inactive) | 0.943 | 9430 | 9770 | 0.115 (inactive) | – |
| CCC(Oc1ccc(Cl)cc1)C(=O)OC1CC2CCC(C1)N2C (stereo not drawn) | 88.1% (inactive) | 0.91 (inactive) | 1.03 | 8430 | 9270 | -0.285 (inactive) | – |
| O=C1CSC(c2ccccc2Cl)c2cc(Cl)ccc2N1 (stereo not drawn) | 115% (inactive) | – | 1.12 and 0.874 | 2450 and 7360 | 2880 and 8400 | -0.095 (inactive) | 0.848 (inactive) and 0.875 (inactive) |
| Cc1ccc2c(c1)C1(CCN(CCc3nc(-c4ccccc4)oc3C)CC1)OC(=O)N2 | 95% (inactive) | 0.966 (inactive) | 1.87 | 5420 | 5610 | -0.635 (inactive) | – |
| Cc1o[nH]c(=O)c1C[C@H](N)C(=O)O | 106% (inactive) | 1.04 (inactive) | 0.71 | 9160 | 8800 | 0.59 (inactive) | – |
| C=CCN1CC[C@]2(C)c3cc(O)ccc3CC1[C@@H]2C | 113% (inactive) | – | 0.641 | 8610 | 8960 | 0.05 (inactive) | 0.961 (inactive) |
| CCC[C@@H]1CC2=CC(=O)CC[C@]2(C)[C@H]2CC[C@@]3(C)[C@@H](CC[C@@]3(O)CCC(=O)O)[C@H]12 | 116% (inactive) | 0.926 (inactive) | 0.977 | 7340 | 7920 | 0.06 (inactive) | – |
| CN1Cc2ccccc2[C@@H]2c3cccc4[nH]cc(c34)C[C@H]21 | 114% (inactive) | 0.936 (inactive) | 0.677 | 4560 | 4870 | -0.7 (inactive) | – |
| COC(=O)CN1CN(c2ccccc2)C2(CCN(Cc3ccc4ccccc4c3)CC2)C1=O | 120% (inactive) | 0.912 (inactive) | 0.824 | 8960 | 9820 | 0.375 (inactive) | – |
